Source: PubChem (National Center for Advancing Translational Sciences (NCATS))
SMN2 splice enh: enhancers of SMN2 splice variant expression. HEK293 SMN2-luciferase splicing reporter, luminescence, 30-36 h. Potency, µM (series often up to 46.1 µM), inactives show top-dose activity change, positive = activation, hits mostly activators. 210,000 compounds, 2.8% hits. AID 1458; note: % of control where 0% means no effect; nearly all actives have a fitted effect of over 55% in size
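HEK293 cells carry an SMN2 minigene-luciferase reporter in which exon 7 inclusion puts luciferase in frame. Cells were seeded at 2000 cells/well, attached for 10-12 hours, then exposed to compounds for 30-36 hours at 37C before ONE-Glo luminescence.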
ELG1 genotox: genotoxicity induction in ELG1-luciferase HEK293T cells | HEK293T ELG1-luciferase reporter, luminescence, 16 h | Potency, µM (doses to about 46 µM), without a hit: at the top dose activity change, positive = activation, usual class: activators | AID 504466 | 330,000 compounds, 1.3% hits; note: % of control where 0% means no effect; nearly all actives have a fitted effect of over 60% in size
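Screening used a luciferase reporter fused to human ELG1 in HEK293T cells. Luminescence was read on a CCD plate imager after 16 hr exposure and 30 min ONE-Glo incubation.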
Rab9 prom act: activates the Rab9 promoter | Huh7 Rab9 promoter-luciferase reporter, luminescence, 24 h | 320,000 compounds, 2.8% hits | Potency, µM (highest dose often 9.22 µM), for the others: top-dose activation, negative = inhibition, usual class: activators | AID 485297; note: % of control where 0% means no effect; nearly all actives have a fitted effect of over 60% in size
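Promoter activation is measured as luciferase luminescence in Huh7 cells stably transfected with a Rab9 promoter–luciferase construct, following 24 h compound exposure at 37 °C and 10 min reagent incubation at ambient temperature.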
NPC1 promoter act: activates the NPC1 promoter. Huh7 NPC1 promoter luciferase reporter, 24 h. Potency, µM (highest dose often 9.22 µM), for inactives: top-dose activation, hits mostly activators. 320,000 compounds, 2.4% hits. AID 485313; note: % of control where 0% means no effect; nearly all actives have a fitted effect of over 60% in size
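Huh7 cells stably carrying NPC1 promoter–luciferase, plated in Opti-MEM with 10% FBS for 2 h, were exposed to compound in DMSO for 24 h at 37 °C; luciferase reagent was added for 10 min and luminescence read.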
FLuc modulator: counter-screen for miR-21 project: firefly luciferase inhibitors or activators; 360,000 compounds, 6.9% hits; AID 588342; purified FLuc, Km substrates, luminescence inhibition; P08659; Potency, µM (highest dose often 57.5 µM), inactives show at the highest dose activity change, negative = inhibition, hits mostly inhibitors;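 note: plate controls were vehicle for no effect and reference inhibitor for full effect; nearly all actives have a fitted effect of over 55% in size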
Target sequence (P08659 whole entry, looked up): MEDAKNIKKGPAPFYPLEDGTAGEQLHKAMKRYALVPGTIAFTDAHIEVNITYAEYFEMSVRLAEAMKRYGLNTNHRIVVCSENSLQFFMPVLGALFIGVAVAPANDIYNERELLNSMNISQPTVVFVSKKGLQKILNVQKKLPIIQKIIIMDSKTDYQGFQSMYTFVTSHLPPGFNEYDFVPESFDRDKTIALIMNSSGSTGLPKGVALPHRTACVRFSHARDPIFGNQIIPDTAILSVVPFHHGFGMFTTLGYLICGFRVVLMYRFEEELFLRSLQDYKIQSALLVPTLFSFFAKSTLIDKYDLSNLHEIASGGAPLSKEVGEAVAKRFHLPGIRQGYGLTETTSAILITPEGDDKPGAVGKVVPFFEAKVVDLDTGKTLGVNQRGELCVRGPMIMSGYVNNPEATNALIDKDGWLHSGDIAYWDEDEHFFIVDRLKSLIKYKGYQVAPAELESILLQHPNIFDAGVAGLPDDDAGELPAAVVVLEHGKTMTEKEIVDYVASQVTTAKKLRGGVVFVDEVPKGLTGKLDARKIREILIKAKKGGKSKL
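Biochemical qHTS of compounds, final roughly 60 µM downward over six points, against 10 nM purified firefly luciferase using Km concentrations of substrates (10 uM D-luciferin, 10 uM ATP) in Tris acetate pH 7.5 buffer; luminescence output.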
* hit, by the source's call; ? = inconclusive; · = not tested or not shown; [ ] = another dose, or the depositor's remark. Compounds with a hit are over-represented: about 7.5% of the library has one in this group of screens. Calls come from the whole dose curve; as a rule, active = well fitted curve in the direction sought with a large enough effect; inconclusive = small, poorly fitted or top-dose-only effect, or another doubt; inactive = no such curve, though single readings can be large; an effect the other way counts as inactive or inconclusive. Potency is the fitted concentration of half-maximal effect.

SMILES	SMN2 splice enh	ELG1 genotox	Rab9 prom act	NPC1 promoter act	FLuc modulator
O=C(O)c1cccc(NC(=O)c2ccc(Cl)c(S(=O)(=O)N3CCCCCC3)c2)c1	8.9µM*	2.3µM*	0.35µM*	0.32µM*	0.11µM*
Cc1nn(-c2ccccc2)c(Cl)c1/C=N/NC(=O)CNC(=O)c1ccccc1Cl	4%	-3%	7%	6%	19µM*
Cc1cccc(NC(=O)CCC(=O)N/N=C/c2ccc(O)cc2O)c1	·	8%	-4%	-8%	-3%
COc1ccc(-c2nnc(SCC(=O)NCCc3ccccc3)o2)cc1	-2%	0%	-1%	0%	4%
COc1ccc(OC(=O)c2cc(-c3ccc4c(c3)OCCO4)on2)cc1	·	·	·	·	7.6µM*
Cc1ccc(C2=CSC3=NNC4(CCCCC4)NN23)cc1	-17%	15%	4.5µM*	-14%	11µM*
Cc1ccccc1C(=O)/C=C1/c2ccccc2CC(C)(C)N1C	-17%	-6%	-1%	0%	7%
C=CCNCCCCOc1ccccc1-c1ccccc1	-4%	-3%	-9%	-1%	-1%
CC(C)c1nnc(NC(=O)C2CCN(C(=O)Nc3ccccc3)CC2)s1	·	0%	-5%	-2%	3%
CCC(Oc1ccc(F)cc1)C(=O)Nc1cc(-c2ccc(C)cc2)no1 (configuration not stated)	7%	·	·	·	-2%
CCCc1cnc(N2CCN(C(=S)NC)CC2)nc1	·	23µM*	4.5µM*	?	17µM*
COC(=O)c1c(NC(=O)c2ccccc2C(=O)O)sc2c1CCCC2	12%	·	·	·	12µM*
CCOc1ccc2c(c1)nc(SCC(=O)c1cccs1)n2C	23%	?	25%	?	12µM*
CC(C)Cc1ccc(C(=O)NCCOc2ccccc2)o1	·	3.3µM*	0.79µM*	0.32µM*	0.95µM*
Cc1c(NS(=O)(=O)c2ccc3c(c2)OCCO3)cccc1-c1nc2cccnc2s1	-76%	?	-5%	-2%	-7%
N[C@@H](Cc1[nH]nc2ccccc12)C(=O)O	1%[9.22 µM]	·	·	·	·
COC(=O)[C@@]1(Cc2ccc(F)cc2)[C@H]2c3cc(C(=O)N4CCCC4)n(CCc4ccc(O)c(O)c4)c3C[C@H]2CN1C(=O)c1ccccc1	5%	-2%	-11%	-6%	-14%
CC(=O)Nc1cccc(-c2csc(Nc3ccc(Cl)cn3)n2)c1	11µM*	?	3.2µM*	2µM*	2.4µM*
CCOc1ccc(C(=O)Nc2ccc(N3CCN(C)CC3)cc2)cc1Br	-6%	10%	-3%	28%	6µM*
CCN(CC)S(=O)(=O)c1ccc(N2CCN(S(=O)(=O)c3ccccc3)CC2)nc1	·	-5%	5%	1%	-1%
Cc1ccc(O)c(NC(=O)c2ccco2)c1	16µM*	11%	18%	?	6µM*
CC(C)c1ccc(NC(=S)N2CCCC2)cc1	·	?	2.2µM*	2.5µM*	24µM*
CC1CCc2sc(C(=O)NC(C)C3CCCO3)cc2C1 (configuration not stated)	·	?	?	?	11µM*
COc1ccc(Cn2c3nc4ccccc4nc3c3c(=O)n(Cc4ccco4)cnc32)cc1	12%	-5%	0%	1%	-16%
O=C(CCc1nnc(C2CCCCC2)o1)N1CCN(c2ccccc2F)CC1	·	?	3.5µM*	2.5µM*	12µM*
SMILES	SMN2 splice enh	ELG1 genotox	Rab9 prom act	NPC1 promoter act	FLuc modulator
CCOC(=O)C1CCN(C(=O)/C=C/c2ccc3c(c2)OCO3)CC1	·	?	0.79µM*	0.45µM*	15µM*
Cc1ccc(C(=O)c2coc3c2C(=O)C(=O)c2ccccc2-3)cc1	-14%	14µM*	20%	15%	?
O=C(/C=C/c1ccc(Cl)c(Cl)c1)n1cccn1	-5%	2%	-1%	2%	2.7µM*
O=C(O)c1ccc2nc(-c3cc4cc(Cl)ccc4oc3=O)[nH]c2c1	·	·	·	·	21µM*
COc1ccc(/C=C2\CCc3ccccc3C2=O)cc1OC	-25%	17%	4%	2%	5.4µM*
C=CCn1cc(/C=N/Nc2nc3ccccc3[nH]2)c2ccccc21	30%	10%	-6%	1%	5.4µM*
COc1ccc2c(c1)CCc1c(C(=O)Nc3ccc(C#N)cc3)noc1-2	18%	·	·	·	-2%
COc1cc(OC)cc(-c2cc(NC(C)=O)n[nH]2)c1	13%	10%	-2%	2%	?
COc1ccc(NC(=O)c2ccc3snnc3c2)cc1OC	6%	·	·	·	-17%
Cc1cccc(-c2nc(SCC(=O)Nc3ccc4c(c3)OCCO4)c(-c3ccccc3)[nH]2)c1	-41%	·	·	·	8.5µM*
CCOc1ccc(S(=O)(=O)N(C(=O)c2ccco2)c2cc3sc(=O)oc3c3ccccc23)cc1	-19%[1.84 µM]	-10%	21%	-3%	1%
COc1cccc(C(=O)NCC(=O)N/N=C/c2cccnc2)c1	·	2%	0%	-2%	3%
COCC1CCN(C(=O)CC2C(=O)NCCN2Cc2cccc(Oc3ccccc3)c2)CC1 (configuration not stated)	·	1%	7%	2%	0%
Cc1ccc(C(C(=O)NC2CCCC2)N(Cc2ccc(F)cc2)C(=O)c2csnn2)o1 (configuration not stated)	-5%	0%	0%	-3%	8%
Cc1ccc(-c2nc(C(Cl)Cl)c3ccccc3n2)cc1	·	18%	-41%	-37%	13µM*
CCOc1ccccc1NC(=O)Nc1cccc(NC(C)=O)c1	·	-1%	-5%	0%	-15%
C=CCn1c(SCC(=O)NC2CCCC2)nnc1-c1ccncc1	·	5%	-6%	1%	-3%
CC(C)c1nnc(NC(=O)c2ccc3ccccc3c2)s1	·	?	1µM*	1µM*	2.1µM*
CCOc1ccc(N(C(C)C(=O)N2CCOCC2)S(C)(=O)=O)cc1 (configuration not stated)	·	1%	2%	-1%	6%
COc1ccc(S(=O)(=O)N2c3ccccc3OCC2C(C)(C)C)cc1 (configuration not stated)	-29%	-5%	5%	-10%	-7%
CCN(CC)S(=O)(=O)c1nnc(NC(=O)c2ccco2)s1	·	2%	8%	8%	27µM*
COc1cccc(-c2cc(C(=O)N3CCCc4ccccc43)no2)c1	?	7%	2%	28%	12µM*
Cc1ccc(NC(=O)CCSc2nnc(Cc3ccccc3)o2)cc1	-1%	1%	-3%	-1%	2%
CC(C)(O)C(=O)N/N=C\c1ccc(OC/C=C/c2ccccc2)cc1	·	4%	6%	0%	0%
COC(=O)c1cc(S(=O)(=O)N2CCN(c3cccc(C)c3)C(C)C2)c[nH]1 (configuration not stated)	·	-2%	-1%	-2%	0%
CCCCSc1nnc(-c2ccc(OC)cc2)n1C	12%	11%	?	?	?
CCn1nnc2sc3c(c2c1=O)CCC(C)C3 (configuration not stated)	-5%	15%	?	?	13µM*
Cn1cnnc1SCC(=O)Nc1ccc2nc(SCc3ccccc3F)sc2c1	?	?	1.6µM*	2.8µM*	6.7µM*
Cc1sc(NC(=O)C2=COCCO2)nc1-c1ccc(F)cc1	·	4%	11%	8%	?
Cn1c(-c2ccc(Br)o2)nc2cc(Br)ccc21	14µM*	?	1.1µM*	1.4µM*	1.9µM*
